High-throughput results (PubChem)
mHTT CaM bind = disrupts binding of mutant huntingtin to calmodulin. P42858. AlphaScreen His-mHTT/GST-CaM binding, luminescence. inhibition, % at 15 µM. actives 3.6% (n = 190,000);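 further: 0% = both proteins with DMSO and 100% = one protein alone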
Pf apPOL inh = Pf-apPOL DNA polymerase inhibition; Recombinant Pf-apPOL, molecular beacon fluorescence, 1.5 h; inhibition, % at 10 µM; actives 0.25% (n = 210,000); AID 1794808
* marks the source's active call; other numbers are inactive results; i = inactive; nt = no result given; ! = not active in a repeat. Most compounds without a hit are left out; they make up all but 3.6% or so of the library. No stated cut-off is given here; in the data, active means inhibition above about 50%; inactive means the rest.

SMILES	mHTT CaM bind	Pf apPOL inh
C[S+](C)c1c(O)n(-c2ccccc2F)c(=O)[nH]c1=O	1.0	-2.6
Cc1ccccc1-n1c(/C=C2\C(=O)N(C)c3ccccc32)nc2ccccc2c1=O	65.0*	-1.2
COc1cc(C=C2C(=O)NC(=O)NC2=O)ccc1OCC(=O)O	4.0	-1.4
O=C1C2CCCCC2C2NC3NONC3NNC12 (stereo not given)	13.6	nt
COc1ccc(C=Cc2cc(OC)c(OC)c(OC)c2)cc1[N+](=O)[O-]	4.5	-0.4
O=C(CN1CCOCC1)Nc1ccc(Br)cc1C(=O)c1ccccc1	2.9	-3.8
COc1ccc(N2CCN(Cc3ccc(F)cc3)CC2)cc1	22.3	-0.2
COc1ccc(Cl)cc1NC(=O)C1c2cc(OC)c(OC)cc2C(=O)N2CCCCC12 (stereo not given)	79.0*	-4.3
CC12CN3CC(C)(CN(C1)C3c1ccccn1)C2O (stereo not given)	100.2*	-14.6
O=C(COc1cccc(Cl)c1)N1CCCN(C2CCN(Cc3ccccc3)C2=O)CC1 (stereo not given)	75.2*	-0.1
COc1cc(/C=C2\C(=O)NC(=O)N(c3ccc(Br)cc3)C2=O)ccc1O	6.0	-8.6
CN1CCC2(CC1)C(C#N)=C(S)NC(=O)C2C#N (stereo not given)	-1.4	nt
COc1ccc(OC)c(C(c2c(O)c3ccccc3oc2=O)c2c(O)c3ccccc3oc2=O)c1	55.0*	-21.4
COc1cc(/C=C(\C)[N+](=O)[O-])cc(Br)c1O	23.0	-1.0
COc1ccc(OC)c(NC(=O)c2nc(C)n(C3CCN(C)CC3)c2C)c1	27.2	-4.7
O=C(CN1CCN(c2ccc(F)cc2)CC1)Nc1ccc(Cl)cc1C(=O)c1ccccc1	72.4*	-1.0
O=c1oc2ccccc2c(O)c1C(c1ccc([N+](=O)[O-])cc1)c1c(O)c2ccccc2oc1=O	71.0*	-7.1
Cc1cccc(-n2c(-c3cccnc3)nc3ccccc3c2=O)c1	100.0*	-9.7
Cc1nc(C(=O)Nc2ccc3c(c2)OCCO3)c(C)n1C1CCN(C)CC1	13.9	2.8
COc1ccc(C=C2C(=O)NC(=S)NC2=O)cc1Br	nt	64.2*
CCOc1cc(CN(C)CCc2ccc(OC)c(OC)c2)ccc1OC	-5.4	4.1
S=C(S)N1CCCCC1	nt	1.2
COc1ccc(C(=O)N2CCC3(C2)C(=O)N(C)c2ccc(OC)cc23)c(OC)c1 (stereo not given)	8.2	-2.5
NCC(O)CNc1ccc([N+](=O)[O-])c2cccnc12 (stereo not given)	25.0	-9.8
O=C(O)C1Nc2c(F)cccc2C2C(Cl)C(Sc3ccccc3[N+](=O)[O-])CC12 (stereo not given)	68.0*	1.1
SMILES	mHTT CaM bind	Pf apPOL inh
c1ccc2c(c1)CCc1c-2[nH]c2ccccc12	62.5*	-4.8
COc1ccc(N2CCN(Cc3cccc(Cl)c3Cl)CC2)cc1	56.3*	5.2
Cc1ccc(C=C2CC3C4CCC5CCCCC5(C)C4CCC3(C)C2O)cc1 (stereo not given)	1.3	-6.7
CN1CCc2[nH]c(=S)c(C#N)cc2C1	22.9	nt
CC(c1c(O)c2ccccc2oc1=O)c1c(O)c2ccccc2oc1=O	5.0	0.7
Cc1ccccc1-n1c(/C=C2\C(=O)Nc3ccc(Br)cc32)nc2ccccc2c1=O	44.0	4.6
C#CCOc1c(I)cc(/C=C/[N+](=O)[O-])cc1OC	13.5	0.2
Cc1cc(C)c2oc(=O)cc(CN3CC4CC(C3)c3cccc(=O)n3C4)c2c1 (stereo not given)	9.0	9.5
O=c1oc2ccccc2c(O)c1C(c1ccccc1[N+](=O)[O-])c1c(O)c2ccccc2oc1=O	24.0	-4.8
O=S1(=O)CCC(OC(O)C(Cl)(Cl)Cl)C1 (stereo not given)	-2.0	-136.7
COc1cc(/C=C/[N+](=O)[O-])cc(I)c1O	51.6*	-2.7
O=[N+]([O-])c1ccc(Cl)c2nonc12	96.4*	nt
Cc1cc([N+](=O)[O-])nn1CC(=O)Nc1ccc(Cl)cc1C(=O)c1ccccc1	3.0	1.0
COc1cc2c(cc1OC)-c1c(OC)c(OC)c(Br)c3c1C(C2)N(C)CC3 (stereo not given)	38.7	nt
Cc1ccc(NC(=O)CN2C(=O)C(C)N=C(c3ccccc3)c3ccccc32)cc1Cl (stereo not given)	52.0*	-21.2
CCOc1cc(/C=C/[N+](=O)[O-])cc(I)c1O	56.6*	-1.7
COc1cccc(CCNCc2cccc(C)c2)c1	-4.4	0.8
Cc1ccc(-n2cccc2C=C2C(=O)N(C)C(=O)N(C)C2=O)cc1Cl	19.0	4.9
COCCN1CCC(N2CCCN(C(=O)COc3cccc(C)c3)CC2)C1=O (stereo not given)	22.1	0.9
Cc1cccc(-n2c(/C=C/c3cccnc3)nc3ccccc3c2=O)c1	100.2*	-9.2
O=C(Cc1ccccc1)N1CCN(C(C(=O)N2CCOCC2)C2CCCC2)CC1 (stereo not given)	11.3	-3.0
COc1ccc(Cl)cc1NC(=O)C1c2ccccc2C(=O)N2CCCCC12 (stereo not given)	2.0	-4.6
Cn1cc(C(=O)NCc2cccc(C(F)(F)F)c2)c2cccnc21	15.9	4.1
CC12CCC3C(CC=C4CC(O)CCC43C)C1CC(=Cc1cccc(Cl)c1Cl)C2=O (stereo not given)	-9.4	-3.6
Cc1ccccc1OCC(=O)N1CCCN(C2CCN(Cc3ccc(F)cc3)C2=O)CC1 (stereo not given)	35.2	3.2
SMILES	mHTT CaM bind	Pf apPOL inh
CN(C)c1cc[n+](OC(=O)N2CCCCC2)cc1	-3.0	-21.0
Cc1cc(C)c(/C(N)=N/O)c(Cl)n1	i	nt
COc1ccc(NC(=O)c2nc(C)n(C3CCN(C)CC3)c2C)c(OC)c1	21.3	58.6*
CCOc1ncccc1CNC(=O)c1nn(C)c2ccccc12	-1.5	-0.8
O=c1c2ccccc2nc(/C=C/c2cccc([N+](=O)[O-])c2)n1-c1ccccn1	2.0	91.0*!
COc1ccc(C2NCCc3[nH]cnc32)c(F)c1 (stereo not given)	5.7	-4.7
CN1CCc2nc(N)c(C#N)c(-c3ccc(Br)cc3)c2C1	2.0	0.8
O=S(=O)(F)c1ccc(-c2nnc(-c3ccccc3)o2)cc1	9.0	2.9
CN1CCN(C(=O)Cc2c(Sc3cccc(F)c3)[nH]c3ccccc23)CC1	7.3	-1.5
COc1cc(/C=C/[N+](=O)[O-])cc(Br)c1O	52.3*	-1.0
N#CC1=C(N)C(C#N)(C#N)C(c2ccccc2C(F)(F)F)C2CSCC=C12 (stereo not given)	55.0*	-2.9
CN1CCc2[nH]c(=S)c(C#N)c(-c3cccs3)c2C1	52.3*	nt
COc1cc(Br)cc(/C=C/[N+](=O)[O-])c1O	71.9*	-0.8
O=[N+]([O-])c1ccc(N2CCCCC2)c2nonc12	nt	-121.9
Cc1cccc(/C=C/c2nc3ccccc3c(=O)n2-c2cccc(O)c2)c1	24.7	-12.3
CCc1ccccc1NC(=O)CN1C(=O)C(C)N=C(c2ccccc2)c2ccccc21 (stereo not given)	10.0	-37.1
Cc1nc(C(=O)Nc2ccc3c(c2)OCO3)c(C)n1C1CCN(C)CC1	71.4*	-2.0
Cc1ccc(CC(=O)N2CCCN(Cc3c(C)noc3C)CC2)cc1	-1.2	0.8
CCCn1cc(C(=O)NCc2cccs2)c2cccnc21	-4.0	-6.0
CN1CCN(c2ccccc2C=NNC(N)=S)CC1	nt	-6.8
COc1cccc(-n2c(/C=C/c3ccc(O)c(O)c3)nc3ccccc3c2=O)c1	69.6*	-4.2
Cc1ccc(-c2nc3ccccc3c(=O)n2-c2cccnc2)cc1	1.7	-8.5
CCOc1cc(/C=C/[N+](=O)[O-])cc(Br)c1O	78.2*	-14.6
